According to the supplement of paper PMC10849652:
Targets with a hit are over-represented here; the source holds about 8,800 in all. About 0.5% of all pairs of compound and target were hits.

Assays:
Test in all cases: log2 fold change, soluble protein after heating vs DMSO (PISA); higher = thermal stabilisation; K562 lysate, 10 uM; active = over 0.2 and 3.5 SD of the protein, either way, in both replicates (recomputed)
erlotinib = compound: C#Cc1cccc(Nc2ncnc3cc(OCCOC)c(OCCOC)cc23)c1 [erlotinib]
Method in brief: (§1)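 Values give the log-two fold change in thermal stability against solvent controls, from duplicates. Crude K562 extract at 1 mg/mL protein, made by dounce homogenisation in PBS pH 7.4 with 1 mM MgCl2, was treated with 10 μM compound for 30 min. After 3 min heating across 48°C-58°C, aliquots were pooled, adjusted to 0.5% NP-40 at 4°C and centrifuged at 21,000xg for 90 min. The supernatant was measured by TMTpro 16plex LC-MS/MS with channel sums equalised.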

[1] = compound: C/C(=N\NC(=O)C1=CC(=CC=C1)S(=O)(=O)N2CCOCC2)/C3=C(C=CC(=C3)Cl)O
Method in brief: as §1

[2] = compound: C1=CC(=CC=C1C2=NC3=C(N2)C=C(C=C3)C(=O)N)OC4=CC=C(C=C4)Cl
Method in brief: as §1

[3] = compound: C1=CC2=C(C=CC(=C2)/C=C\3/C(=O)NC(=NCC4=CC=CS4)S3)N=C1
Method in brief: as §1

[4] = compound: C1=CC2=NC=CN=C2C=C1/C=C/3\C(=O)NC(=O)S3
Method in brief: as §1

[5] = compound: C1=CC=C(C=C1)C2=NC(=C(N2)C3=CC=NC=C3)C4=CC(=C(C=C4)Cl)O
Method in brief: as §1

[6] = compound: C1=CC=C2C(=C1)C3=NNC4=CC=CC(=C43)C2=O
Method in brief: as §1

[7] = compound: C1CCN(C1)C(=O)NC2=CC=CC(=C2)NC3=NC=C(C(=N3)NCCC4=CN=CN4)Br
Method in brief: as §1

[8] = compound: C1CN(CCC1(CC2=CC=C(C=C2)Cl)N)C3=NC=NC4=C3C=CN4
Method in brief: as §1

IRAK-1-4 Inhibitor I = compound: C1COCCN1CCN2C3=CC=CC=C3N=C2NC(=O)C4=CC(=CC=C4)[N+](=O)[O-] [IRAK-1-4 Inhibitor I]
Method in brief: as §1

Measured: log2 fold change

SASS6 (UniProt Q6UVJ0)
Sequence of UniProt Q6UVJ0 (Q6UVJ0 whole entry, looked up): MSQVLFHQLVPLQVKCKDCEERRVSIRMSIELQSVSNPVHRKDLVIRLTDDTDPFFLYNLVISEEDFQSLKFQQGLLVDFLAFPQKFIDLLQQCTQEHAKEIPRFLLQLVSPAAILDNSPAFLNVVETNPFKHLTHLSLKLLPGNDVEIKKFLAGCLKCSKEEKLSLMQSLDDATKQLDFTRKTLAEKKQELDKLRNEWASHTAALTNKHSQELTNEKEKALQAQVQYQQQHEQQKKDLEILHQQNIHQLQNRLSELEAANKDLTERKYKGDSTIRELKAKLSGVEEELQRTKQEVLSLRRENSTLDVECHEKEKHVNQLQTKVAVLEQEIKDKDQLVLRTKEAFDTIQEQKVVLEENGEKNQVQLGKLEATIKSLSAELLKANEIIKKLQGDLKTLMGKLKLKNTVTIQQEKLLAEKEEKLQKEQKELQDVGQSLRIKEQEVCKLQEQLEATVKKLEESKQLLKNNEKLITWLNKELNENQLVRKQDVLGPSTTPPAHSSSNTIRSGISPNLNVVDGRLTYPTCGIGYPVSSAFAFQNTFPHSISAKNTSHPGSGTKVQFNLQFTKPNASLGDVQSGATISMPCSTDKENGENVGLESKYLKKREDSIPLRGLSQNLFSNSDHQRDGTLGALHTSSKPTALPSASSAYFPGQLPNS
inactive: erlotinib 0.024 | [1] 0.016 | [2] 0.028 | [3] -0.019 | [4] -0.009 | [5] 0.015 | [6] -0.023 | [7] -0.012 | [8] 0 | IRAK-1-4 Inhibitor I -0.021

RPL37A (UniProt P61513)
inactive: erlotinib -0.012 | [1] -0.067 | [2] -0.006 | [3] -0.011 | [4] -0.03 | [5] 0.03 | [6] 0.064 | [7] 0.039 | [8] -0.035 | IRAK-1-4 Inhibitor I -0.023

RBM8A (UniProt Q9Y5S9)
inactive: erlotinib -0.061 | [1] 0.035 | [2] -0.002 | [3] 0.069 | [4] -0.042 | [5] 0.029 | [6] 0.093 | [7] 0.086 | [8] -0.076 | IRAK-1-4 Inhibitor I -0.059

RBMX (UniProt P38159)
Sequence of UniProt P38159 (P38159 whole entry, looked up): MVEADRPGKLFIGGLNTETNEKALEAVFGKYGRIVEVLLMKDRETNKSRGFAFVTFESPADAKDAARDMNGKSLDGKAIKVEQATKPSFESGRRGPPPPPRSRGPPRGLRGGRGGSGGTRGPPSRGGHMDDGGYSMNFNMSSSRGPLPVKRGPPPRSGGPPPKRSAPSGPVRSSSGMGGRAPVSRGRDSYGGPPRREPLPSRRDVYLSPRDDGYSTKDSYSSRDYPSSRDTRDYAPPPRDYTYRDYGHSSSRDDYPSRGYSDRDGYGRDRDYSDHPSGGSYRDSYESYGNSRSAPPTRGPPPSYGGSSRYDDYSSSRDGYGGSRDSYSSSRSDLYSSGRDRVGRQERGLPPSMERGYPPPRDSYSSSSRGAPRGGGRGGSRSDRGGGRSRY
inactive: erlotinib 0 | [1] 0.019 | [2] -0.056 | [3] 0.016 | [4] 0.013 | [5] 0.025 | [6] 0.018 | [7] 0.06 | [8] 0.029 | IRAK-1-4 Inhibitor I -0.012

RCOR1 (UniProt Q9UKL0)
inactive: erlotinib -0.023 | [1] 0.065 | [2] -0.004 | [3] -0.053 | [4] -0.051 | [5] 0.005 | [6] -0.035 | [7] -0.008 | [8] 0.017 | IRAK-1-4 Inhibitor I 0.003

SCCPDH (UniProt Q8NBX0)
inactive: erlotinib -0.213 | [1] -0.055 | [2] -0.027 | [3] 0.083 | [4] -0.243 | [5] 0.052 | [6] 0.185 | [7] -0.03 | [8] 0.026 | IRAK-1-4 Inhibitor I 0.016

RIOK3 (UniProt O14730)
inactive: erlotinib 0.043 | [1] -0.114 | [2] -0.057 | [3] 0.029 | [4] -0.011 | [5] 0.023 | [6] 0.092 | [7] 0.016 | [8] -0.006 | IRAK-1-4 Inhibitor I 0.016

RAP1B (UniProt P61224)
inactive: erlotinib -0.017 | [1] -0.085 | [2] 0.024 | [3] 0.016 | [4] -0.031 | [5] 0.006 | [6] -0.014 | [7] -0.033 | [8] -0.004 | IRAK-1-4 Inhibitor I 0.014

QTRT2 isoform 4 (UniProt Q9H974)
inactive: erlotinib -0.024 | [1] 0.082 | [2] -0.032 | [3] -0.019 | [4] -0.048 | [5] -0.009 | [6] -0.007 | [7] 0.007 | [8] 0.022 | IRAK-1-4 Inhibitor I 0.006

RPL31 (UniProt P62899)
inactive: erlotinib -0.018 | [1] -0.097 | [2] -0.03 | [3] -0.01 | [4] 0.001 | [5] 0 | [6] 0.038 | [7] 0.043 | [8] -0.039 | IRAK-1-4 Inhibitor I 0.026

RAB3IL1 (UniProt E9PK89)
inactive: erlotinib -0.016 | [1] -0.075 | [2] 0.124 | [3] 0.013 | [4] -0.048 | [5] -0.04 | [6] 0.093 | [7] -0.034 | [8] -0.12 | IRAK-1-4 Inhibitor I 0.109

RETSAT (UniProt Q6NUM9)
Sequence of UniProt Q6NUM9 (Q6NUM9 whole entry, looked up): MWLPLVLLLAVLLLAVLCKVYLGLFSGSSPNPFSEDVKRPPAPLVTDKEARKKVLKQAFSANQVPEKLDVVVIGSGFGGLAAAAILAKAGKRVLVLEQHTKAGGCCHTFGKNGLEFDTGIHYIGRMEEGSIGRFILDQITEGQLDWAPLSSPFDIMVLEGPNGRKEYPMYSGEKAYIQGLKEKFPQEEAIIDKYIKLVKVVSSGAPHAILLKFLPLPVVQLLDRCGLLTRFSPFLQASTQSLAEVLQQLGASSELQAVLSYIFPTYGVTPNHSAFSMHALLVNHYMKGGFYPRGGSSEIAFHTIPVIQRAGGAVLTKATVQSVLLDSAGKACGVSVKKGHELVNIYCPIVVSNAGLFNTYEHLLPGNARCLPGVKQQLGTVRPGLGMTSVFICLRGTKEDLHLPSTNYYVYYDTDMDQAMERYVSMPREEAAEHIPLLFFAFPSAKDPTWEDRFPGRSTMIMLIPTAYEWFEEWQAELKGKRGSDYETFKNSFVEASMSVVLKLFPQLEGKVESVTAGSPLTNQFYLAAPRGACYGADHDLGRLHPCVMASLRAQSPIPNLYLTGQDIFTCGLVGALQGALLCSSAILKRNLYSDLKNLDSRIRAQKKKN
inactive: erlotinib -0.092 | [1] 0.054 | [2] 0.026 | [3] 0.021 | [4] -0.092 | [5] -0.004 | [6] -0.152 | [7] -0.077 | [8] -0.052 | IRAK-1-4 Inhibitor I 0.148

RELN (UniProt P78509)
Sequence of UniProt P78509 (P78509 whole entry, looked up): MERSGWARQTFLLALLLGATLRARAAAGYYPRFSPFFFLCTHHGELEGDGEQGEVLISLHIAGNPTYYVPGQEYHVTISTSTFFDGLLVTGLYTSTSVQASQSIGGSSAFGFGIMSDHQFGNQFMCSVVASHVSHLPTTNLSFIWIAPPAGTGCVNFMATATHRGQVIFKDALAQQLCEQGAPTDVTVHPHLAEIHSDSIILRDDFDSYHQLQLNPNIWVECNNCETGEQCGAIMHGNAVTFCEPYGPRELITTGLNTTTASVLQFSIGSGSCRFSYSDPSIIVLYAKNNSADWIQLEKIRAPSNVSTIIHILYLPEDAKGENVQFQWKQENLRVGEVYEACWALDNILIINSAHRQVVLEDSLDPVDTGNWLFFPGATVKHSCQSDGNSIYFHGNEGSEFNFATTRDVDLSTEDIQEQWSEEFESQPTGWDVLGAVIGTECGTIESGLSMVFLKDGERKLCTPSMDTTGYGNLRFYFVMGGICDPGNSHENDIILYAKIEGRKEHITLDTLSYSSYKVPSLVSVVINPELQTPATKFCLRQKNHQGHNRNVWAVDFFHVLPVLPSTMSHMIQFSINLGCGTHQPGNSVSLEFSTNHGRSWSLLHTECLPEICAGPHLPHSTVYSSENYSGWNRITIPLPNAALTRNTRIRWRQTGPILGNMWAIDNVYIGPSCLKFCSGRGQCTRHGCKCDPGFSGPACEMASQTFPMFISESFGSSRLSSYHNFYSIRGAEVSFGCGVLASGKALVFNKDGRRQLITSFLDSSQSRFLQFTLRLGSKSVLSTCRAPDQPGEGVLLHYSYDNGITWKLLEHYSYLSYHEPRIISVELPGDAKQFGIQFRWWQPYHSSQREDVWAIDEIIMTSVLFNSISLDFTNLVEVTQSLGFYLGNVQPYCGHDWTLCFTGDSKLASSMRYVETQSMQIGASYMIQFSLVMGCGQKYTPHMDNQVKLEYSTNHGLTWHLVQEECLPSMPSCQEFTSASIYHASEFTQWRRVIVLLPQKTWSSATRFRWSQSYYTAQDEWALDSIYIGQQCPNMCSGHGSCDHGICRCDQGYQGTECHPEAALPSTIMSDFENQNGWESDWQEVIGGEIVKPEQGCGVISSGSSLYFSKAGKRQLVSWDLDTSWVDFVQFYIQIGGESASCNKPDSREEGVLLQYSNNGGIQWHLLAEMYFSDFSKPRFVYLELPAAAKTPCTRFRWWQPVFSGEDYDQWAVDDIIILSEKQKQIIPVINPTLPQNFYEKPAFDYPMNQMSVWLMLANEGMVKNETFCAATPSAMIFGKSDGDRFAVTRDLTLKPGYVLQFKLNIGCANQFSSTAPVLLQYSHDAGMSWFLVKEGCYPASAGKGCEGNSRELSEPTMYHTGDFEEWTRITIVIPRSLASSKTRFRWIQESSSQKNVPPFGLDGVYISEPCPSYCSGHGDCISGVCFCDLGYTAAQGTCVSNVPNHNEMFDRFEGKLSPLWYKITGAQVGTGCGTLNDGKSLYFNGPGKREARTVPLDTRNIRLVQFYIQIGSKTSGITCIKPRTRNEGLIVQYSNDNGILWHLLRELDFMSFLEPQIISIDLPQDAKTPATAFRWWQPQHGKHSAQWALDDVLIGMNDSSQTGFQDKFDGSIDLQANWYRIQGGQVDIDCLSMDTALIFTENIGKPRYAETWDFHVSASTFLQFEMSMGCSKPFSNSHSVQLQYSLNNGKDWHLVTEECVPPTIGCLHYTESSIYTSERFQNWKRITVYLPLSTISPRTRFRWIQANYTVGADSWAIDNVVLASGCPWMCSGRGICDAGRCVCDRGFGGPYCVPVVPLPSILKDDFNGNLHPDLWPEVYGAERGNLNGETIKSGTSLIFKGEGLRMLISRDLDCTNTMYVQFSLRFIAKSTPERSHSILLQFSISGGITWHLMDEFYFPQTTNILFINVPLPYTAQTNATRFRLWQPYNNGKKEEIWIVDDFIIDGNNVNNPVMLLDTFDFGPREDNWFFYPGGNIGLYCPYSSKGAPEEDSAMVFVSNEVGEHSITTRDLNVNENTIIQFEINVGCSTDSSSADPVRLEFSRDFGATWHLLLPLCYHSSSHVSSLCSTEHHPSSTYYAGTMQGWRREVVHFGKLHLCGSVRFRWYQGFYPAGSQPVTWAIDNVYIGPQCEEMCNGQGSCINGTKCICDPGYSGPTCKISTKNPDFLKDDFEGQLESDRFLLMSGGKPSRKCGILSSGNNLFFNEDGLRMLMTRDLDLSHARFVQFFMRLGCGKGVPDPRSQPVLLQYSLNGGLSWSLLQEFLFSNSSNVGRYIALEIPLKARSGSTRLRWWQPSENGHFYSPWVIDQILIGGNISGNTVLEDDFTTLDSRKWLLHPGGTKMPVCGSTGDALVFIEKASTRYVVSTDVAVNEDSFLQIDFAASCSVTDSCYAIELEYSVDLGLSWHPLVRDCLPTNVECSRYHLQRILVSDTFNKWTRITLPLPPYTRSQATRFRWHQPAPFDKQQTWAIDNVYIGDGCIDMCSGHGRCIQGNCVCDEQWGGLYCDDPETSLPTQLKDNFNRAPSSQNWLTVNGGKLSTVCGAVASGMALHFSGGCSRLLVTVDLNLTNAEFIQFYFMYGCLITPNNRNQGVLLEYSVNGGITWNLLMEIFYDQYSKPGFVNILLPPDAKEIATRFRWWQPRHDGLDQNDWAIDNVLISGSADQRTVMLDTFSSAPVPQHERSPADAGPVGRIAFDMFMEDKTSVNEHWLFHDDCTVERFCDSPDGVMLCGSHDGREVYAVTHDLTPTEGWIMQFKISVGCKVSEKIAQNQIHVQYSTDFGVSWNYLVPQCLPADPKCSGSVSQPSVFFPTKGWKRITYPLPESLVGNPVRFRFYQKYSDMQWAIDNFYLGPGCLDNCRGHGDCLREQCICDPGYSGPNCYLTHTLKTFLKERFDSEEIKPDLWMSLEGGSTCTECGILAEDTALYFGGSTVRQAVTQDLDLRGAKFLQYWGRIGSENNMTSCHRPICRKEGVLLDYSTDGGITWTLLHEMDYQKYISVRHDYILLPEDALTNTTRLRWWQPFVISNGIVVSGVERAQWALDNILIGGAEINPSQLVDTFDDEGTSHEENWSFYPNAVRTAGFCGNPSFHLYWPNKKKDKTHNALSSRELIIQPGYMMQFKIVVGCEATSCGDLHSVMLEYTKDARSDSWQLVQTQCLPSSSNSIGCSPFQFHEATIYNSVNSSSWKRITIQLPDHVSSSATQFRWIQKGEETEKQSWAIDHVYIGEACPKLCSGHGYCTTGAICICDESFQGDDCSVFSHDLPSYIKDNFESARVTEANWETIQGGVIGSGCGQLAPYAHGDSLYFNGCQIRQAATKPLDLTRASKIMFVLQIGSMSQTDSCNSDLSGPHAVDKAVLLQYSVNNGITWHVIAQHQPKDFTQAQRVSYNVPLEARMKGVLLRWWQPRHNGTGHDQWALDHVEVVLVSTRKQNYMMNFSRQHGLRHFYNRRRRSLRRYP
inactive: erlotinib 0.012 | [1] 0.004 | [2] 0.014 | [3] 0.025 | [4] 0.001 | [5] 0.033 | [6] -0.015 | [7] 0.042 | [8] 0.058 | IRAK-1-4 Inhibitor I 0.002

RPAP1 (UniProt Q9BWH6)
inactive: erlotinib 0.05 | [1] -0.078 | [2] 0.019 | [3] 0.016 | [4] 0.007 | [5] -0.028 | [6] 0.001 | [7] -0.001 | [8] 0.02 | IRAK-1-4 Inhibitor I 0.005

SESN2 (UniProt P58004)
inactive: erlotinib 0.043 | [1] 0.102 | [2] -0.007 | [3] -0.017 | [4] 0.023 | [5] -0.037 | [6] -0.07 | [7] 0.051 | [8] -0.014 | IRAK-1-4 Inhibitor I -0.048
